Our source for the binding signal values is publication PMC6451091, “NextPBM: a platform to study cell-specific transcription factor binding and cooperativity”.

Over roughly 3,700 sequences, “z-score” has its median near 4; the highest 2% begin near 8.4. The sample holds the highest values, similar sequences and a random draw of the others, so the mix is not that of the screen.

Assay [1] deals with PU.1 (IVT) (UniProt P17947 1-270). The experiment in a line: protein-binding microarray (PBM); 20 mM HEPES pH 7.9, 100 mM NaCl, 1 mM DTT, 0.2 mg/mL BSA, 0.02% Triton X-100, 2% milk, 0.4 mg/mL salmon testes DNA; 1 h; temperature not stated; high values mean tight binding. Conditions: dsDNA, one strand shown. The gist of the method:
(§1)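 Full-length untagged PU.1 was made by coupled human in vitro transcription/translation. It was bound for 1 h to custom double-stranded DNA microarrays carrying 20-bp genomic sites and single-nucleotide variants, 10 probes per site (5 per orientation). The binding buffer was HEPES pH 7.9 with 100 mM NaCl, 2% milk and salmon testes DNA. Bound protein was detected with anti-PU.1 and then a fluorescent secondary antibody. Binding is a z-score from scanned fluorescence after linear-regression normalisation.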

The target is the same in assay [2]. Described as above. Conditions: dsDNA, one strand shown. Summed up: as §1
This is another data set of the same source.

For the sequence “GCCTAGCACAAAAAGGGGAAGTGATGGCGGTGCTAGGTCTTGATTCGCTTGACGCTGCTG”, the binding signal with PU.1 (IVT) [1] was 8.22 z-score. Consider “GCCTAGCACAAAAAAAGGAAGTCTGTTTTGTGCTAGGTCTTGATTCGCTTGACGCTGCTG”, for which, in the assay with PU.1 (IVT) [2], the binding signal was found to be 6.43 z-score. Take “GCCTAGCACAAAAAAGGGAAGTGAAGTACGTGCTAGGTCTTGATTCGCTTGACGCTGCTG”: the binding signal in the assay with PU.1 (IVT) [1] is 7.2 z-score. On the same count and under the same terms, the result for “GCCTAGCACAAAAAGGGGAAGTGACTTTCGTGCTAGGTCTTGATTCGCTTGACGCTGCTG” reads 8.66 z-score. “GCCTAGCACAAAAAAGGGAAGTGGATGCTGTGCTAGGTCTTGATTCGCTTGACGCTGCTG” displayed a binding signal with PU.1 (IVT) [1] of 7.67 z-score.

The sequence “GCCTAGCACAAAAGGAGGAAGTACTGTGAGTGCTAGGTCTTGATTCGCTTGACGCTGCTG” registered a binding signal in the assay with PU.1 (IVT) [1] of 7.12 z-score. In the assay with PU.1 (IVT) [1], “GCCTAGCACAAAAAGGGGAAGTTGGGGATGTGCTAGGTCTTGATTCGCTTGACGCTGCTG” yielded a binding signal of 8.45 z-score. Sequence “GCCTAGCACAAAAAGGGGAAGTCAATTTTGTGCTAGGTCTTGATTCGCTTGACGCTGCTG” displayed a binding signal with PU.1 (IVT) [1] of 8.55 z-score.

“GCCTAGCACAAAGAAGGGAAGTGACTTGCGTGCTAGGTCTTGATTCGCTTGACGCTGCTG”: the binding signal with PU.1 (IVT) [1] stood at 3.86 z-score. With “GCCTAGCACAAAAAAGGGAAGTGCAAGATGTGCTAGGTCTTGATTCGCTTGACGCTGCTG”, in the assay with PU.1 (IVT) [1], the binding signal turned out to be 7.79 z-score. On the same count and under the same terms, to “GCCTAGCACAAAAAGGGGAAGTCAAATTGGTGCTAGGTCTTGATTCGCTTGACGCTGCTG” belongs 8.09 z-score; to “GCCTAGCACAAAAAGGGGAAGTACTGCGAGTGCTAGGTCTTGATTCGCTTGACGCTGCTG”, 8.58 z-score; to “GCCTAGCACTTAAACAGGAAGTGTGTAATGTGCTAGGTCTTGATTCGCTTGACGCTGCTG”, 5.79 z-score. For “GCCTAGCACTTAAGGAGGAACTGAAACCAGTGCTAGGTCTTGATTCGCTTGACGCTGCTG”, in the assay with PU.1 (IVT) [2], the binding signal stood at 2.65 z-score. On to “GCCTAGCACTAAAGGAGGAACTGAAAACAGTGCTAGGTCTTGATTCGCTTGACGCTGCTG”, for which the binding signal in the assay with PU.1 (IVT) [2] stood at 3.62 z-score. In the assay with PU.1 (IVT) [1], “GCCTAGCACTAAAAGAGGAACTGAAACCAGTGCTAGGTCTTGATTCGCTTGACGCTGCTG” came in with a binding signal of 6.72 z-score.

Turning to “GCCTAGCACCTGCAAAGGAAGTCTGGGCCGTGCTAGGTCTTGATTCGCTTGACGCTGCTG”, the binding signal with PU.1 (IVT) [2] came out at 0.767 z-score.

Consider “GCCTAGCACTGGAAGAGGAAGTTGGTTTTGTGCTAGGTCTTGATTCGCTTGACGCTGCTG”, for which the binding signal in the assay with PU.1 (IVT) [1] was found to be 7.15 z-score. In turn, “GCCTAGCACCATTTGTAGAAGTACTGTGCGTGCTAGGTCTTGATTCGCTTGACGCTGCTG” yielded a binding signal with PU.1 (IVT) [2] of 0.808 z-score.

In the assay with PU.1 (IVT) [1], “GCCTAGCACAAAAAGCAGAAGTGTTCTGTGTGCTAGGTCTTGATTCGCTTGACGCTGCTG” returned a binding signal of 6.88 z-score. With “GCCTAGCACAAAAAGGGGAAGTCTGGACTGTGCTAGGTCTTGATTCGCTTGACGCTGCTG”, the binding signal with PU.1 (IVT) [1] turned out to be 7.65 z-score. Same read-out and setting: the result for “GCCTAGCACAAAAAGGGGAAGTGCTTTCTGTGCTAGGTCTTGATTCGCTTGACGCTGCTG” reads 8.76 z-score. Same read-out and setting: the result for “GCCTAGCACAAAAAGGGGAAGTGTGCTGCGTGCTAGGTCTTGATTCGCTTGACGCTGCTG” reads 8.33 z-score. The same measure, in the same setting: the result for “GCCTAGCACGAAATGAGGAAGTGGCTGGTGTGCTAGGTCTTGATTCGCTTGACGCTGCTG” reads 7.9 z-score; that for “GCCTAGCACGAAAAGAGGAAGTCGAATTAGTGCTAGGTCTTGATTCGCTTGACGCTGCTG”, 8.06 z-score; that for “GCCTAGCACGAAAAGAGGAAGTGGAATTTGTGCTAGGTCTTGATTCGCTTGACGCTGCTG”, 8.92 z-score. In the case of “GCCTAGCACGAAATGAGGAAGTGAAATTGGTGCTAGGTCTTGATTCGCTTGACGCTGCTG”, the binding signal in the assay with PU.1 (IVT) [1] came out at 8.42 z-score. Still for that read-out and setting: to “GCCTAGCACAGAAAAAGGAAGTGGAATTTGTGCTAGGTCTTGATTCGCTTGACGCTGCTG” belongs 6.29 z-score; to “GCCTAGCACGGAAAGAGGAAGTCAAAAATGTGCTAGGTCTTGATTCGCTTGACGCTGCTG”, 7.85 z-score; to “GCCTAGCACGAAAAGAGGAAGTCAAATTTGTGCTAGGTCTTGATTCGCTTGACGCTGCTG”, 8.44 z-score.

In the assay with PU.1 (IVT) [1], “GCCTAGCACGAAAAGAGGAAGTCAGACTAGTGCTAGGTCTTGATTCGCTTGACGCTGCTG” came in with a binding signal of 8.15 z-score. The same measure, in the same setting: the result for “GCCTAGCACGAAAAGAGGAAGTCAAACTTGTGCTAGGTCTTGATTCGCTTGACGCTGCTG” reads 8.22 z-score; that for “GCCTAGCACGAAAAGAGGAAGTCAAATTCGTGCTAGGTCTTGATTCGCTTGACGCTGCTG”, 8.31 z-score; that for “GCCTAGCACGAAATGAGGAAGTGCTAGTGGTGCTAGGTCTTGATTCGCTTGACGCTGCTG”, 8.07 z-score. For the sequence “GCCTAGCACGAAAAGAGGAAGTCAGAAATGTGCTAGGTCTTGATTCGCTTGACGCTGCTG”, in the assay with PU.1 (IVT) [1], the binding signal was 8.35 z-score.

“GCCTAGCACAAAAAAAGGAAATGAAAGTAGTGCTAGGTCTTGATTCGCTTGACGCTGCTG”: the binding signal with PU.1 (IVT) [1] worked out at 3.32 z-score. Take “GCCTAGCACGTCAAAAAAAGGAAAAAGCCGTGCTAGGTCTTGATTCGCTTGACGCTGCTG”: the binding signal with PU.1 (IVT) [2] turned out to be 0.885 z-score. In the assay with PU.1 (IVT) [1], “GCCTAGCACAAGAAGCGGAAGTGAAAGACGTGCTAGGTCTTGATTCGCTTGACGCTGCTG” had a binding signal of 6.8 z-score.

In turn, “GCCTAGCACAGAAAAAGGAACTGGCTAGAGTGCTAGGTCTTGATTCGCTTGACGCTGCTG” registered a binding signal with PU.1 (IVT) [2] of 3.75 z-score. Consider “GCCTAGCACCAAAAGAGGAAGTGAGAAGCGTGCTAGGTCTTGATTCGCTTGACGCTGCTG”, for which the binding signal in the assay with PU.1 (IVT) [1] worked out at 8.31 z-score. In the case of “GCCTAGCACGAAAACAGGAAGTGACTGTTGTGCTAGGTCTTGATTCGCTTGACGCTGCTG”, the binding signal with PU.1 (IVT) [1] is 8.08 z-score. “GCCTAGCACGAAAAGAGGAAATGAGAGAGGTGCTAGGTCTTGATTCGCTTGACGCTGCTG” returned a binding signal with PU.1 (IVT) [2] of 5.36 z-score. Still for that read-out and setting: to “GCCTAGCACGAAAAAAGGAAGTCAAATTGGTGCTAGGTCTTGATTCGCTTGACGCTGCTG” belongs 5.97 z-score.

Turning to “GCCTAGCACGAAAAGAGGAAGTGAAATTGGTGCTAGGTCTTGATTCGCTTGACGCTGCTG”, in the assay with PU.1 (IVT) [1], the binding signal is 8.72 z-score.

“GCCTAGCACGAAATGAGGAAGTGATTAGGGTGCTAGGTCTTGATTCGCTTGACGCTGCTG” displayed a binding signal with PU.1 (IVT) [1] of 8.13 z-score.

Turning to “GCCTAGCACGAAATGAGGAAGTGTAAACAGTGCTAGGTCTTGATTCGCTTGACGCTGCTG”, the binding signal with PU.1 (IVT) [1] turned out to be 7.49 z-score. Still for that read-out and setting: the result for “GCCTAGCACGAAATGAGGAAGTTGGTGCTGTGCTAGGTCTTGATTCGCTTGACGCTGCTG” reads 8.11 z-score.

In turn, “GCCTAGCACGAAATGAGGAAGTACCTAAAGTGCTAGGTCTTGATTCGCTTGACGCTGCTG” returned a binding signal with PU.1 (IVT) [1] of 8.71 z-score. “GCCTAGCACGAAGAGAGGAAGTGAAATTGGTGCTAGGTCTTGATTCGCTTGACGCTGCTG” displayed a binding signal with PU.1 (IVT) [2] of 5.29 z-score. In turn, “GCCTAGCACGAAATGAGGAAGTTGAGAGCGTGCTAGGTCTTGATTCGCTTGACGCTGCTG” gave a binding signal in the assay with PU.1 (IVT) [1] of 8.36 z-score. Take “GCCTAGCACGAAAAGAGGAAATGAAATTGGTGCTAGGTCTTGATTCGCTTGACGCTGCTG”: in the assay with PU.1 (IVT) [2], the binding signal was 6.51 z-score. Sequence “GCCTAGCACGAAAAGAGGAAGTCAAATTGGTGCTAGGTCTTGATTCGCTTGACGCTGCTG” displayed a binding signal with PU.1 (IVT) [1] of 8.37 z-score. Take “GCCTAGCACGAAGAGAGGAAGTCAAATTGGTGCTAGGTCTTGATTCGCTTGACGCTGCTG”: the binding signal with PU.1 (IVT) [2] is 4.29 z-score.
